“And” between values parts separate entries of the source, which are not always exact repeats. Equal values may be shown once. Inconclusive results are not listed. The source holds several records for some structures; these can differ, active in one and inactive in another. The source made the active and inactive calls. Rule for the calls, unless noted: active = hit-call score of the fitted dose curve at least 0.9, where 1 is the maximum; inconclusive = response in the unintended direction; inactive = score below 0.9.
Legend:
[1] = target: mouse Peroxisome Proliferator-activated Receptor gamma (PPARg), Pparg (gene 19016) (UniProt P37238); experiment: ATG_mPPARg_XSP2: Attagene TRANS-FACTORIAL Multi-Species (XSP2) HepG2 Assay for mouse Peroxisome Proliferator-activated Receptor gamma (PPARg) (AID 2283830);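 note: hits are gains in reporter mRNA above DMSO so AC50 marks activation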
Sequence of mouse Peroxisome Proliferator-activated Receptor gamma (PPARg), Pparg (gene 19016) (P37238 whole entry, looked up, the tested form may be a part): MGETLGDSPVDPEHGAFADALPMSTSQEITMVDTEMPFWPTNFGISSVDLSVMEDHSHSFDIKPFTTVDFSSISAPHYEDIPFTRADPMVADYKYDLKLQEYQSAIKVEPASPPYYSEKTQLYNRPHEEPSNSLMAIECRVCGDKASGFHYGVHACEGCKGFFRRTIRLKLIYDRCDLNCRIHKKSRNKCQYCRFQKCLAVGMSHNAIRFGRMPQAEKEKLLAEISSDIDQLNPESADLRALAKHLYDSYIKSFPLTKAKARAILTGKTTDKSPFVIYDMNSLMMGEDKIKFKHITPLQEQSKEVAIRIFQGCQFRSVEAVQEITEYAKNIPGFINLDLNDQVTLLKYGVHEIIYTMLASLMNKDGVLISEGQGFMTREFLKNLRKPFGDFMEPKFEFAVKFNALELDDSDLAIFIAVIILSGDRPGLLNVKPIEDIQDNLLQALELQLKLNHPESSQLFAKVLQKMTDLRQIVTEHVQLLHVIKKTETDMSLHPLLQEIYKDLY
Method in brief: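 HepG2 cells transiently transfected with GAL4-UAS reporter units for chimeric NR-Gal4 proteins including mouse PPARg, exposed 24 h; medium contained 3 nM 6-alpha-fluorotestosterone and 1.5 nM norgestrel. Reporter mRNA quantified by RT-PCR, HpaI digestion and capillary electrophoresis, vs DMSO.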

[2] = target: Nuclear receptor subfamily 1 group I member 2 (Mus musculus) (UniProt O54915); experiment: ATG_mPXR_XSP2: Attagene TRANS-FACTORIAL Multi-Species (XSP1) HepG2 Assay for mouse Pregnane X Receptor (PXR) (AID 2283831)
Sequence of Nuclear receptor subfamily 1 group I member 2 (Mus musculus) (O54915 whole entry, looked up): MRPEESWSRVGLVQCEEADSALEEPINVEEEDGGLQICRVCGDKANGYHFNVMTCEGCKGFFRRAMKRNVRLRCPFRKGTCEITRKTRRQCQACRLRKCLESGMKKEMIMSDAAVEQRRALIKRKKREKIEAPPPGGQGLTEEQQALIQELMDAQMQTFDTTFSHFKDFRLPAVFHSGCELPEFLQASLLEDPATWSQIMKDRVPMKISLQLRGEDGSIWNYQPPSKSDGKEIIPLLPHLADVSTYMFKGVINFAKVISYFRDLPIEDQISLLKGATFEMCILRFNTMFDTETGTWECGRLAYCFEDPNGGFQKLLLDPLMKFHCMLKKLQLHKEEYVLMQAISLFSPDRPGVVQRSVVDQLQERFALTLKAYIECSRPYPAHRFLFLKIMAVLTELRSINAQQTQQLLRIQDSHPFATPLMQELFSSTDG
Protocol: (§1) ATG_XSP2_multi-species_TRANS is a cell-based, multiplexed assay created by modifying the existing Attagene TRANS-FACTORIAL system to include a panel of nuclear receptors from some or all the following species: human (Homo sapiens), mouse (Mus musculus), frog (Xenopus laevis), zebrafish (Danio rerio), chicken (Gallus gallus), and turtle (Chrysemys picta). The ECOTOX-FACTORIAL format uses HepG2, a human liver cell line, with measurements taken at 24 hours after chemical dosing in a 24-well plate. Xsp2 included 3 nM 6-alpha-fluorotestosterone and 1.5 nM norgestrel to stimulate the androgen receptor.ATG_mPXR_XSP2 is one of 29 assay components measured or calculated from the ATG_XSP2_multi-species_TRANS assay. It is designed to make measurements of mRNA induction, a form of inducible reporter, as detected with fluorescence intensity signals by Reverse transcription polymerase chain reaction (RT-PCR) and Capillary electrophoresis technology.The assay endpoint ATG_mPXR_XSP2 was analyzed in the positive analysis fitting direction relative to DMSO as the negative control and baseline of activity. Using a type of inducible reporter, measures of mRNA for gain-of-signal activity can be used to understand the reporter gene at the transcription factor-level as they relate to the gene PXR. Furthermore, this assay endpoint can be referred to as a primary readout, because this assay has produced multiple assay endpoints where this one serves a reporter gene function. To generalize the intended target to other relatable targets, this assay endpoint is annotated to the nuclear receptor intended target family, where the subfamily is non-steroidal.
(§2) Human liver HepG2 cells are transiently transfected with multiple reporter transcription units (MRTUs) in 6-well plates using FuGene 6 reagent (Roche; 3 ml FuGene/1 mg DNA). The MRTU constructs are regulated by a cis-regulating element (promoter). […] A major difference between the CIS and TRANS system is that in CIS activities of endogenous TFs are measured, whereas the TRANS assay evaluates changes in activities of exogenous, chimeric NR-Gal4 proteins. […] At the end of 24 hour incubation, total RNA was isolated using TriZol reagent (Invitrogen). The isolated RNA is then reverse-transcribed using oligo(dT) primer and Mo-MLV reverse transcriptase (Invitrogen) with DNAse I (Ambion) treatment for 30 min. The one-tenth of the produced cDNA was amplified by PCR using Taq DNA polymerase (Invitrogen) and two reporter sequence-specific primers. The PCR products were fluorescently labeled by primer extension with 6-arboxyfluorescein (6-FAM) 5'-labeled reporter sequence-specific primer (2 min at 95 C, 20 s at 68 C and 10 min at 72 C) and these products were digested with 5U of HpaI (New England Biolabs) for 2h at 37 C. The fragments were purified using Qiaquick PCR columns (Qiagen), analyzed on an ABI 3130xL genetic analyzer (Applied Biosystems) with peak positions identified by using a set of X-rhodamine (ROX)-labeled MapMarker1000 molecular weight standards (BioVentures). The raw capillary electrophoresis data was processed using Attagraph software (Attagene).

[3] = ATG_M_61_XSP2: Attagene TRANS-FACTORIAL Multi-Species (XSP2) HepG2 Assay for M61 Transcription Factor (Internal Marker) (AID 2283835; active = hit-call score of the fitted dose curve at least 0.9, where 1 is the maximum; inactive = score below 0.9;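 note: reporter mRNA of an internal background marker read by RT-PCR and capillary electrophoresis; active means a rise in signal above the DMSO baseline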)
Method in brief: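 HepG2 cells transiently transfected with multiple GAL4-UAS reporter units; 3 nM 6-alpha-fluorotestosterone and 1.5 nM norgestrel present to stimulate androgen receptor. After 24 h compound exposure, reporter mRNA measured by RT-PCR and capillary electrophoresis fluorescence, gain-of-signal versus DMSO baseline.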

[4] = target: human Thyroid hormone Receptor alpha (TRa), THRA (gene 7067) (UniProt P10827); experiment: ATG_hTRa_XSP2: Attagene TRANS-FACTORIAL Multi-Species (XSP2) HepG2 Assay for human Thyroid hormone Receptor alpha (TRa) (AID 2283838)
Sequence of human Thyroid hormone Receptor alpha (TRa), THRA (gene 7067) (P10827 whole entry, looked up, the tested form may be a part): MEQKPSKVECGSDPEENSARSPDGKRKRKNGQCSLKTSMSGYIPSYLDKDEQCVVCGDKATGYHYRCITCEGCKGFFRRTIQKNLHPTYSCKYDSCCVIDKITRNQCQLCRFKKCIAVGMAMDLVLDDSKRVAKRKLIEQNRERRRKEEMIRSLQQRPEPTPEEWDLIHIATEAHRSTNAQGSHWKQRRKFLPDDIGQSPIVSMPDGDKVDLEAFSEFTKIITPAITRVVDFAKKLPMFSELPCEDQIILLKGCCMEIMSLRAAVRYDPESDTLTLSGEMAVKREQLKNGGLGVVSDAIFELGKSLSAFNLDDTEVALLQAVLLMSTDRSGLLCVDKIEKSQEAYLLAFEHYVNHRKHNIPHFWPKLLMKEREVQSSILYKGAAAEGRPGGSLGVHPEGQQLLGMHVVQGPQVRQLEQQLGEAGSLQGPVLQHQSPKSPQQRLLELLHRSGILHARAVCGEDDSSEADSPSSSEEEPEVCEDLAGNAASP
Method in brief: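 HepG2 cells transiently transfected with multiplexed GAL4-UAS reporter units and exogenous NR-GAL4 chimeras; 24 h chemical exposure with 3 nM 6-alpha-fluorotestosterone and 1.5 nM norgestrel present. Reporter mRNA measured by RT-PCR, FAM labelling, HpaI digestion, capillary electrophoresis; gain-of-signal versus DMSO.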

[5] = target: frog Thyroid hormone Receptor alpha (TRa), thra-a (gene 397942) (UniProt P15204); experiment: ATG_frTRa_XSP2: Attagene TRANS-FACTORIAL Multi-Species (XSP2) HepG2 Assay for frog Thyroid hormone Receptor alpha (TRa) (AID 2283839);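 for AC50: AC50 reflects induction of frog TRa-driven reporter mRNA above DMSO baseline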
Sequence of frog Thyroid hormone Receptor alpha (TRa), thra-a (gene 397942) (P15204 whole entry, looked up, the tested form may be a part): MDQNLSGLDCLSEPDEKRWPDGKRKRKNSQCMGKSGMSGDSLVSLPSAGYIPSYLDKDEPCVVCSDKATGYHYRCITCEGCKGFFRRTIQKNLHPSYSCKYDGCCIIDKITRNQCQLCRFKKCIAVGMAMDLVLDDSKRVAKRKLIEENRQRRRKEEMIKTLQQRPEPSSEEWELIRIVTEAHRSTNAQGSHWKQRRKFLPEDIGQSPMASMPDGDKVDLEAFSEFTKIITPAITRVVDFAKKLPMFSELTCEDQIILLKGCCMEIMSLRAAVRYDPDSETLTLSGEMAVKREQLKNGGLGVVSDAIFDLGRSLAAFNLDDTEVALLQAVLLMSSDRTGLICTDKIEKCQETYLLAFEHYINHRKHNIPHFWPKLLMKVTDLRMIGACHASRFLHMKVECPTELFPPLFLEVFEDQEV
Method in brief: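 Read-out: fluorescent reporter-transcript fragments resolved by capillary electrophoresis after RT-PCR and HpaI cut. Human HepG2 liver cells carry a transfected frog TRα-Gal4 chimera driving a UAS reporter; 24 h exposure, DMSO baseline, positive-direction fit.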

[6] = test system: turtle Thyroid Hormone Receptor, alpha (TRa), gene 101949057; experiment: ATG_trTRa_XSP2: Attagene TRANS-FACTORIAL Multi-Species (XSP1) HepG2 Assay for turtle Thyroid Hormone Receptor, alpha (TRa) (AID 2283834);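 note: hits raise reporter mRNA over the DMSO baseline so AC50 marks activators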
Method in brief: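 Readout: reporter mRNA induction, fluorescence after RT-PCR, HpaI digestion and capillary electrophoresis. Transiently transfected HepG2, exogenous NR-Gal4 chimera driving GAL4-UAS reporter, 24 h compound exposure. Activity fitted upward relative to DMSO baseline.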

[7] = target: zebrafish Thyroid Hormone Receptor beta (TRb), thrb (gene 30607) (UniProt Q9PVE4); experiment: ATG_zfTRb_XSP2: Attagene TRANS-FACTORIAL Multi-Species (XSP1) HepG2 Assay for zebrafish Thyroid Hormone Receptor beta (TRb) (AID 2283836)
Sequence of zebrafish Thyroid Hormone Receptor beta (TRb), thrb (gene 30607) (Q9PVE4 whole entry, looked up, the tested form may be a part): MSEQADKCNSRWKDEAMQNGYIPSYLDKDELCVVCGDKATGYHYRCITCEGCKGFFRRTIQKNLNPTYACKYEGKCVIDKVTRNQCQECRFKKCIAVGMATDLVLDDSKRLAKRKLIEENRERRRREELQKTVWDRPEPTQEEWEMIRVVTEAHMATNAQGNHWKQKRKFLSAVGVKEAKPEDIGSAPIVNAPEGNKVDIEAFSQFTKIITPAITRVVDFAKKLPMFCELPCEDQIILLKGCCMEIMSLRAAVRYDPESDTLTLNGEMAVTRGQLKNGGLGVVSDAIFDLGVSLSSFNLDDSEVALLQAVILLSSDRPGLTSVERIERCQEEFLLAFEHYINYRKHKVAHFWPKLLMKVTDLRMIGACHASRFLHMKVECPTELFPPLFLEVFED
Method in brief: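 Fluorescence of labelled reporter cDNA fragments, separated by capillary electrophoresis, gives mRNA induction from exogenous NR-Gal4 chimeras in transiently transfected HepG2 cells after 24 h dosing; 3 nM 6-alpha-fluorotestosterone and 1.5 nM norgestrel included in the run.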

[8] = target: zebrafish Thyroid Hormone Receptor alpha (TRa), thraa (gene 30670) (UniProt Q98867); experiment: ATG_zfTRa_XSP2: Attagene TRANS-FACTORIAL Multi-Species (XSP1) HepG2 Assay for zebrafish Thyroid Hormone Receptor alpha (TRa) (AID 2283832);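 note: actives raise zebrafish TRa-Gal4 reporter transcript above DMSO baseline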
Sequence of zebrafish Thyroid Hormone Receptor alpha (TRa), thraa (gene 30670) (Q98867 whole entry, looked up, the tested form may be a part): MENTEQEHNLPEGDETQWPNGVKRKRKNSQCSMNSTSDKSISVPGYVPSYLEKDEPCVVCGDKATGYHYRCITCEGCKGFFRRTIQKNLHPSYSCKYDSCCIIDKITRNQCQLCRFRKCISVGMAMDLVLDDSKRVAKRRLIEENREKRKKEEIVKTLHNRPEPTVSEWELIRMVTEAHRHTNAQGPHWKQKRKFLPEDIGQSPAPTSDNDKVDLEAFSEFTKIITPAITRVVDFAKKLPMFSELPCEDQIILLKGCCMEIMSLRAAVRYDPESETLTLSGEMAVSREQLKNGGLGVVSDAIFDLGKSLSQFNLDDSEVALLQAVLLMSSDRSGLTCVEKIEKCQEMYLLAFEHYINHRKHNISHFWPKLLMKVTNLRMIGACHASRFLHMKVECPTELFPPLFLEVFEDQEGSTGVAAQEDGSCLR
Method in brief: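 Chimeric receptor-Gal4 activity was assessed in transfected human liver HepG2 cells 24 h after dosing, using reporter transcript levels detected by RT-PCR and capillary electrophoresis. DMSO served as baseline.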

[9] = test system: zebrafish Peroxisome Proliferator-activated Receptor gamma (PPARg), gene 557037; experiment: ATG_zfPPARg_XSP2: Attagene TRANS-FACTORIAL Multi-Species (XSP2) HepG2 Assay for zebrafish Peroxisome Proliferator-activated Receptor gamma (PPARg) (AID 2283833);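 note: actives increase reporter signal over DMSO so AC50 reflects activation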
Protocol: as §1, with “receptor.ATG_zfPPARg_XSP2” for “receptor.ATG_mPXR_XSP2”, “ATG_zfPPARg_XSP2” for “ATG_mPXR_XSP2”, “PPARg.” for “PXR.”
as §2

[10] = ATG_XTT_Cytotoxicity_XSP2: Cytotoxicity Assessment in the Attagene TRANS-FACTORIAL Multi-Species (XSP2) HepG2 Assay (AID 2283837)
Method in brief: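 HepG2 cells, transiently transfected with multiple reporter constructs, exposed to chemical for 24 h. Cell number assessed with XTT fluorescence read-out; loss of signal fitted relative to DMSO.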

Measured: AC50

Clc1ccc(C(c2ccccc2Cl)C(Cl)(Cl)Cl)cc1 (centres undefined)
inactive: [1] | [3] | [4] | [5]
active: [2] 5.09 µM

ClC(Cl)=C(c1ccc(Cl)cc1)c1ccc(Cl)cc1
inactive: [1] | [2] | [6] | [7] | [5]

CC(C)(O)C(=O)Nc1ccc([N+](=O)[O-])c(C(F)(F)F)c1
active: [5] 9.93 µM
not listed: [1] | [9] | [10]
inactive: all other assays above

c1cc2ccc3cccc4ccc(c1)c2c34
active: [1] 27.9 µM | [2] 19.6 µM and 15 µM
inactive: [1] | [8] | [9] | [6] | [7] | [10] | [4] | [5]

CC(c1ccc(O)cc1)(c1ccc(O)cc1)c1ccc(O)cc1
not listed: [2] | [4] | [10]
inactive: all other assays above

Cc1cc(-c2ccc(N)c(C)c2)ccc1N
inactive: [1] | [2] | [8] | [9] | [6] | [7] | [10] | [4] | [5]
active: [1] 27.7 µM and 55.5 µM | [2] 5.2 µM | [9] 10.8 µM

C[C@]12CCC(=O)C=C1CC[C@@H]1[C@@H]2CC[C@]2(C)C(=O)CC[C@@H]12
inactive: [2] | [6] | [3] | [7] | [4] | [5]

C[C@]12CCC(=O)C=C1CC[C@@H]1[C@@H]2CC[C@@]2(C)[C@H]1CC[C@]2(C)O
inactive: [6] | [3] | [4]

CCOC(=O)C(O)(c1ccc(Cl)cc1)c1ccc(Cl)cc1
inactive: [8] | [9] | [6] | [3] | [7] | [4] | [5]
active: [1] 10.6 µM and 22.3 µM | [2] 7.9 µM and 8.04 µM | [10] 100 µM | [4] 55.6 µM

CC(C)(c1ccccc1)c1ccc(O)cc1
inactive: [1] | [6] | [3] | [7] | [4] | [5]

CCC(=O)O[C@H]1CC[C@H]2[C@@H]3CCC4=CC(=O)CC[C@]4(C)[C@H]3CC[C@]12C
inactive: [6] | [3] | [7] | [4] | [5]

Oc1ccc(C(c2ccc(O)cc2)(C(F)(F)F)C(F)(F)F)cc1
inactive: [1] | [2] | [8] | [9] | [6] | [5]
active: [1] 33.4 µM

From PubChem BioAssay (EPA / NIEHS)
